The source made the active and inactive calls. Calls follow the shape of the dose curve; as a rule, active = well fitted curve in the direction sought with a large enough effect in the repeat runs; inconclusive = weak or mixed curves; inactive = flat fitted curve, though single readings scatter.
Test: qHTS assay to test for compound auto fluorescence at 590 nm (red) in HepG2 cells (AID 720674)
Details: HepG2 autofluorescence, red 540/590 nm, 1 h; series mostly up to 91.3 µM; fluorescence, relative to Rose Bengal: at the top concentration
From the text: U.S. Tox21 Program National Center for Advancing Translational Sciences [NCATS] NIH Chemical Genomics Center [NCGC] U.S. Environmental Protection Agency [EPA] National Institutes of Environmental Health Sciences [NIEHS] National Toxicology Program [NTP] U.S. Food and Drug Administration [FDA] Tox21 Assay Overview: Compound auto fluorescence often interferes with screening of the compound library against various biological targets and signaling pathways. Some of these compounds may have fluorophoric properties. Such properties may interfere with the assay outputs resulting in false positives and/or negatives. To decrease such complications and ensure the compound activities are relevant in terms of biological response, the Tox21 10K compound library was screened for auto fluorescence. From the fluorophores used as reporter signals in our screening assays, the auto fluorescence equivalencies of compounds against three fluorophores have been evaluated: Triamterene, Fluorescein and Rose Bengal sodium for blue, green and red fluorescence, respectively. The fluorescence intensities were measured using Excitation/Emission wavelengths at 405/460nm, 485/535nm and 540/590nm for blue, green and red labels, respectively. This assay includes the red fluorescence data.
Tox21 Assay Protocol Summary: 2,000 HepG2 cells in 5 uL of culture medium (MEM containing 10% FBS) per well were dispensed into black wall/clear bottom 1536-well plates using a Multidrop Combi Dispenser (ThermoFisher Scientific, Waltham, MA). The assay plates were incubated overnight at 37 C to allow cell attachment to the well bottom, followed by the transfer of 23 nL compound or DMSO vehicle by a pintool work station (Kalypsys , San Diego, CA). After the assay plates were incubated for 1 hr at 37 C and 5% CO2, fluorescence intensities in the assay plates were measured by an Envision (PerkinElmer, Shelton, CT) plate reader using three labels for measuring blue, green and red fluorescence at […] 460, 535 and 590 nm respectively.
With `C=CCOc1c(Br)cc(Br)cc1Br` the “fluorescence, relative to Rose Bengal” value was 0.455% (inactive). In the case of `CCNC(=O)/C=C/c1cccc(Br)c1`, the “fluorescence, relative to Rose Bengal” value is reported as 0.0813% [at 46 µM] (inactive). For `NS(=O)(=O)c1ccc(Cl)c(S(N)(=O)=O)c1`, the “fluorescence, relative to Rose Bengal” value was 0.525% [at 46 µM] (inactive). For `CC(=O)OC(C)(C)Cc1ccccc1`, the “fluorescence, relative to Rose Bengal” value was -1% (inactive). In the case of `COCC(=O)Nc1c(I)c(C(=O)NCC(O)CO)c(I)c(C(=O)N(C)CC(O)CO)c1I` (stereo not given), the fluorescence, relative to Rose Bengal is reported as -0.339% [at 18.6 µM] (inactive). With `CCCCC/C=C/CC(=O)OC` the “fluorescence, relative to Rose Bengal” value was -0.0976% (inactive). For `CC(=O)OC(C(=O)c1ccccc1)c1ccccc1` (stereo not given), the “fluorescence, relative to Rose Bengal” value was -0.0592% (inactive). With `CN[C@@H]1[C@H](O)[C@H](NC)[C@H]2O[C@@]3(O)C(=O)C[C@@H](C)O[C@H]3O[C@@H]2[C@H]1O` the fluorescence, relative to Rose Bengal was -0.0467% [at 18.6 µM] (inactive). In the case of `CO[Si](CCCS)(OC)OC`, the “fluorescence, relative to Rose Bengal” value is reported as -0.0088% (inactive). In the case of `CCCCC(CC)COC(=O)c1ccccc1` (stereo not given), the “fluorescence, relative to Rose Bengal” value is reported as 0.339% (inactive). For `Nc1ccc(S(=O)(=O)NC(=O)c2ccccc2)cc1`, the fluorescence, relative to Rose Bengal was 0.536% [at 18.6 µM] (inactive). For `CC(C)CCCCCCOC(=O)C1CCCCC1C(=O)OCCCCCCC(C)C` (stereo not given), the “fluorescence, relative to Rose Bengal” value was -0.0046% (inactive). For `COc1ccc(/C=N/NC(=O)c2ccncc2)cc1OC`, the “fluorescence, relative to Rose Bengal” value was -0.659% [at 46 µM] (inactive). In the case of `C=CCCCCCCCCCCC`, the fluorescence, relative to Rose Bengal is reported as 0.0415% [at 3.72 µM] (inactive). With `CC(CC(=O)O)CC(C)(C)C` (stereo not given) the “fluorescence, relative to Rose Bengal” value was 0.218% (inactive). In the case of `CC(C)COC(=O)COc1ccc(Cl)cc1Cl`, the “fluorescence, relative to Rose Bengal” value is reported as -0.194% (inactive). With `C[C@H](CCC(=O)NCC(=O)O)[C@H]1CC[C@H]2[C@@H]3[C@H](O)C[C@@H]4C[C@H](O)CC[C@]4(C)[C@H]3C[C@H](O)[C@]12C` the “fluorescence, relative to Rose Bengal” value was 0.078% (inactive). With `CCCCCCCCCCCCOC(C)=O` the “fluorescence, relative to Rose Bengal” value was -0.469% (inactive). With `CC(Cl)COP(=O)(OCC(C)Cl)OCC(C)Cl` (stereo not given) the “fluorescence, relative to Rose Bengal” value was -0.265% (inactive). For `CCCCCCCC/C=C\CCCCCCCC(=O)OC[C@@H](O)[C@H]1OC[C@H](O)[C@H]1O`, the outcome was “inactive”. For `COc1ccc(NS(=O)(=O)c2ccc(N)cc2)nn1`, the fluorescence, relative to Rose Bengal was 0.178% [at 18.6 µM] (inactive). For `CCOC(=O)C(C)(C)C`, the “fluorescence, relative to Rose Bengal” value was -0.545% (inactive). In the case of `CCN1CN(CC)CN(CC)C1`, the “fluorescence, relative to Rose Bengal” value is reported as -0.6% (inactive). With `Cc1nc(C)nc(N2C[C@@H](C)N(c3ccnc([C@@H](C)O)n3)[C@@H](C)C2)n1` the “fluorescence, relative to Rose Bengal” value was -0.139% [at 46 µM] (inactive). In the case of `CCS(=O)(=O)CCn1c([N+](=O)[O-])cnc1C`, the fluorescence, relative to Rose Bengal is reported as 0.187% [at 18.6 µM] (inactive). With `CCCCCC(=O)OCC` the “fluorescence, relative to Rose Bengal” value was 0.0303% (inactive). In the case of `CC(C)CCC(=O)CCC(C)C`, the “fluorescence, relative to Rose Bengal” value is reported as 0.128% (inactive). In the case of `CCCOC(=O)CCCCC(=O)OCCC`, the “fluorescence, relative to Rose Bengal” value is reported as 0.524% (inactive). With `C=C(C)C(=O)OC1CC(C)CC(C)(C)C1` (stereo not given) the “fluorescence, relative to Rose Bengal” value was -0.0693% (inactive). For `CC(C)=CC(C)(C)C`, the “fluorescence, relative to Rose Bengal” value was -0.0223% (inactive). With `O=CO` the fluorescence, relative to Rose Bengal was 0.134% [at 9.17 µM] (inactive). For `CCCCC(CC)C(=O)OC(C)C` (stereo not given), the “fluorescence, relative to Rose Bengal” value was -0.0993% (inactive). In the case of `FC(F)(F)c1ccc(Cl)cc1Cl`, the “fluorescence, relative to Rose Bengal” value is reported as -0.0319% (inactive). With `NS(=O)(=O)c1cc2c(cc1Cl)NC(C(Cl)Cl)NS2(=O)=O` (stereo not given) the fluorescence, relative to Rose Bengal was 0.314% [at 18.6 µM] (inactive). With `CNC(=O)NC` the “fluorescence, relative to Rose Bengal” value was -0.0671% [at 95.7 µM] (inactive). With `Nc1ccc(/C=C/c2ccc(N)cc2S(=O)(=O)O)c(S(=O)(=O)O)c1` the “fluorescence, relative to Rose Bengal” value was 0.413% [at 46 µM] (inactive). With `O=C1OC(=O)c2cc(Oc3ccc4c(c3)C(=O)OC4=O)ccc21` the “fluorescence, relative to Rose Bengal” value was 0.425% (inactive). With `O=C(/C=C/c1ccccc1)NCCO` the “fluorescence, relative to Rose Bengal” value was -0.486% [at 46 µM] (inactive). For `COc1cc(C=O)ccc1OC(=O)C(C)C`, the “fluorescence, relative to Rose Bengal” value was -0.039% (inactive). In the case of `C=C(C)C(=O)OC`, the “fluorescence, relative to Rose Bengal” value is reported as -0.321% (inactive).
% is scaled to controls: 0 for no effect and ±100 for the full control effect.
